Data reported in PubChem BioAssay AID485314 (National Center for Advancing Translational Sciences (NCATS), 2010).
About 4,500 (1.3%) of roughly 340,000 compounds were called active. Where a call stands in place of a potency, no number is given. Inconclusive results (about 5%) are left out. Calls follow the shape of the dose curve; as a rule, active = well fitted inhibition curve with a large enough effect; inconclusive = small, poorly fitted or top-dose-only effect, or another doubt; inactive = no such curve, though single readings can be large or run the other way. This excerpt belongs to a sample that is enriched for actives.

Molecular target: DNA polymerase beta (Homo sapiens) (UniProt P06746)
Test: qHTS Assay for Inhibitors of DNA Polymerase Beta
Conditions: Pol beta primer extension/strand displacement, fluorescence kinetic; series mostly up to 114 µM
Text: The base excision repair system in human cells is a target for therapeutic modulation of the response to irradiation treatment and DNA-damaging drugs. A key enzyme in this system is the bi-functional DNA polymerase known as DNA polymerase Beta (Pol Beta). The following is a homogeneous kinetic assay to study the primer extension and strand-displacement reaction catalyzed by pol beta.
A stepwise description of the 1536-well assay is shown in next Table. Three microliters of reagents (buffer in column 3 and 4 as negative control and 10 nM Pol beta in columns 1, 2, and 5-48) was dispensed into 1,536-well black solid-bottomed plate. Compounds (23 nL) were transferred via Kalypsys pin tool equipped with 1536-pin array (10 nL slotted pins, V&P Scientific, San Diego, CA). The plates were incubated for 15 min at room temperature, and 1 uL substrate (50 nM final concentration) were added to start the reaction and immediately read at 0 min read on Viewlux reader. The plate were further incubated for 10 min at room temperature, and then read on Viewlux again. Throughout the screen, reagent bottle and all liquid lines were chilled and made light-tight to minimize reagent degradation. All screening operations were performed on a fully integrated robotic system (Kalypsys, San Diego, CA) containing one RX-130 and two RX-90 anthropomorphic robotic arms (Staubli, Duncan, SC). Library plates were screened starting from the lowest and proceeding to the highest concentration, and a double-dipping step of the highest concentration was required to access higher concentrations of compounds. Vehicle-only plates, with DMSO being pin-transferred to the entire column 5-48 compound area, were inserted uniformly at the beginning and the end of each library in order to monitor for and record any shifts in the background, which can be affected by reagent dispensers or loss in enzyme activity overtime. Screening data were corrected, normalized, and concentration-effect relationships were derived by using publicly-available curve fitting algorithms developed in-house (http://ncgc.nih.gov/pub/openhts). A four parameter Hill equation was fitted to the concentration-response data by minimizing the residual error between the modeled and observed responses.
Potency is read from the fitted curve at half-maximal effect.

| SMILES | Potency |
| --- | --- |
| COc1ccc(-c2cc(C(=O)NCc3cc(OC)c(OC)c(OC)c3)[nH]n2)cc1 | inactive |
| O=C(Nc1ccc(S(=O)(=O)N2CCCCC2)cc1)c1cnccn1 | inactive |
| O=C(CSCc1cnn(-c2ccccc2)c1-n1cccc1)NCc1ccc(Cl)cc1 | inactive |
| COc1ccc(N2CCN(C(=O)CSCc3nc(-c4ccccc4Cl)oc3C)CC2)cc1 | inactive |
| CCCCN(CCCNC(=O)c1cc(Nc2ccccc2OC)nc2ccccc12)c1ccccc1 | inactive |
| Cc1cccc(C2CC(=O)Oc3c2c(=O)n(C)c2ccccc32)c1 (stereo not given) | inactive |
| COc1ccc(S(=O)(=O)N(CCCN2CCCC2=O)Cc2cc3c(C)ccc(C)c3[nH]c2=O)cc1 | 89.1 µM (active) |
| O=C(Cn1cnc2ccccc21)N/N=C/c1ccco1 | inactive |
| COc1ccc(C)cc1Nc1nc2ccccc2c2nnc(C)n12 | inactive |
| CCCCCOc1ccc(/C=C/C(=O)NCCc2nc3ccccc3[nH]2)cc1OC | 15.8 µM (active) |
| C/C(=N\NS(=O)(=O)c1ccc(Br)cc1)c1cccs1 | inactive |
| O=C(O)c1ccc(Nc2nc(-c3ccccc3)c3cc(Br)ccc3n2)cc1 | inactive |
| Cc1ccc(OCC(=O)OCc2cc(=O)n3nc(C4CC4)sc3n2)cc1C | inactive |
| CCOC(=O)C(Cc1ccccc1)NC(=O)CCC(=O)c1ccc(OC)cc1 (stereo not given) | inactive |
| COc1ccc(C(=O)/C=C/c2ccc(OC3CSC3)cc2)cc1 | inactive |
| Cc1ccc(Nc2cc(=O)n(C3CCCCC3)c(=O)[nH]2)cc1C | 56.2 µM (active) |
| COc1cc(C(=O)N2CCN(c3ccc(Nc4ccc(C)cc4)nn3)CC2)cc(OC)c1OC | inactive |
| CC1=C(c2ccc(C)cc2)S(=O)(=O)NC1=NCCCN1CCN(c2cc(C)ccc2C)CC1 | inactive |
| Cc1ccccc1CNC(=O)CCCn1nc(C)c2sc3ccccc3c2c1=O | inactive |
| CCC1=C/C(=C\c2ccc3c(c2)OCO3)C(=O)S1 | 14.1 µM (active) |
| NC(=O)c1c(NC(=O)CSc2nc(N)cc(=O)[nH]2)sc2c1CCCC2 | inactive |
| Cc1ccc(-c2ccc(CCC(=O)O)n2-c2ccc(C(N)=O)cc2)cc1 | inactive |
| Cc1cc(C)cc(N(CC(=O)NCCSCc2ccco2)S(C)(=O)=O)c1 | inactive |
| O=c1cc(C(F)(F)F)[nH]c(=O)n1C1CCCCC1 | inactive |

| SMILES | Potency |
| --- | --- |
| CSc1ccc(CCNC(=O)c2cnn(-c3ccccc3)c2-n2cccc2)cc1 | inactive |
| CCc1cccc(-n2nnc(-c3nsc(NC(=O)c4ccc(C)cc4)n3)c2C)c1 | inactive |
| COc1ccc(OC)c(CNC(=O)CN2C(=O)CCn3nc(-c4cn(C)c5ccccc45)cc32)c1 | inactive |
| CCc1ccccc1NC(=O)Cn1c(=O)n(-c2cccc(C)c2)c(=O)c2c1c1cc(OC)ccc1n2C | inactive |
| CCc1ccccc1N1CC(c2nc3ccccc3n2CCCCOc2ccccc2)CC1=O (stereo not given) | inactive |
| CCc1c(C)nc2cc(-c3cccs3)[nH]n2c1=O | inactive |
| COc1ccc(OCC(=O)Nc2nnc(-c3ccco3)s2)cc1 | 17.8 µM (active) |
| COc1cc(/C=C2/SC(=S)N(Cc3ccccc3)C2=O)cc(OC)c1O | 14.1 µM (active) |
| O=C(N/N=C/c1ccc(OC(=O)c2ccccc2Cl)cc1)c1ccc(O)cc1 | inactive |
| CCC(Sc1nnc(-c2ccc(OC)cc2)c(-c2ccc(OC)cc2)n1)C(=O)NC1CCCCC1 (stereo not given) | inactive |
| COc1ccccc1N1CC(C(=O)Nc2nnc(SCC(=O)NCC3CCCO3)s2)CC1=O (stereo not given) | inactive |
| CCCCOC(=O)CSc1ncnc2sc3c(c12)CCC(C)C3 (stereo not given) | inactive |
| Cc1cc(=O)oc2ccc(OCC(=O)O)cc12 | inactive |
| COc1cc2c(C(=O)O)c(C)n(C)c2c2ccccc12 | inactive |
| Cc1ccccc1Nc1nn2c(=O)c3ccc(C(=O)NCCc4ccc(Cl)cc4)cc3nc2s1 | inactive |
| O=C(CSc1nccn1-c1ccc(F)cc1)Nc1cccc2ccccc12 | inactive |
| CCOc1ccc(NC(=O)c2cc(S(=O)(=O)N3CCCC3)c[nH]2)cc1 | inactive |
| O=C1N/C(=C/c2cccn2-c2ccccc2)C(=O)N1c1cccc(Cl)c1 | inactive |
| COc1ccc2nc(SCc3ccccc3)nc(C)c2c1 | inactive |
| Cc1ccccc1NC(=O)CN1C(=O)C(C)(C)c2ccccc21 | inactive |
| O=c1c(NCc2cccs2)nccn1-c1ccccc1 | inactive |
| Cc1cccc(C(=O)c2cccc(C)c2)c1 | inactive |
| COc1cccc(CNS(=O)(=O)c2ccc3c(c2)CC(C)N3C(=O)C2CCC2)c1 (stereo not given) | inactive |
| Cc1cc(C)c2oc(C(=O)Nc3ccc(S(=O)(=O)N(C)c4ccccc4)cc3)cc(=O)c2c1 | inactive |

| SMILES | Potency |
| --- | --- |
| CC(C)CNC(=O)COC(=O)/C=C/c1ccccc1[N+](=O)[O-] | inactive |
| Cc1csc(SCC(=O)Nc2sccc2C#N)n1 | 20 µM (active) |
| COc1ccc(/C=C/c2nc(C#N)c(NCc3ccc(F)cc3)o2)cc1OC | inactive |
| O=C(NCCc1ccco1)c1nn(Cc2ccccc2)c(=O)c2ccccc12 | 44.7 µM (active) |
| N#Cc1ccccc1CN1C(=O)S/C(=C/c2cccn2-c2cccc(C(=O)O)c2)C1=O | 11.2 µM (active) |
| Cc1c(CCNC(=O)c2ccc(C(F)(F)F)cc2)sc2nc(-c3ccc(F)cc3)nn12 | inactive |
| Cc1ccc(-c2cnc(NCc3ccc(C(C)C)cc3)n2C)cc1 | inactive |
| COc1cc(OC)cc(C(=O)OCC(=O)Nc2ccc(F)cc2F)c1 | inactive |
| O=C(CSc1ncc(S(=O)(=O)c2ccc(Br)cc2)c(=O)[nH]1)Nc1ccc2c(c1)OCCO2 | inactive |
| O=C(N/N=C/c1ccccn1)c1ccc(S(=O)(=O)N2CCCCCC2)cc1 | 20 µM (active) |
| Cc1cccc(-c2nnc(SCC(=O)N3CCCc4ccccc43)o2)c1 | inactive |
| O=C(Nc1ccccc1)c1nnsc1S(=O)(=O)c1ccc(Cl)cc1 | 44.7 µM (active) |
| Cc1ccc(OCC(=O)Nc2ccc(Cl)c(-c3nc4ccccc4[nH]3)c2)cc1C | inactive |
| COc1ccc(NS(=O)(=O)c2cc3c4c(c2)CC(=O)N4CCC3)cc1Cl | inactive |
| COc1ccccc1NC(=O)C1=C(C)Nc2nc(SCC(=O)c3ccc(C)cc3)nn2C1c1ccccc1C (stereo not given) | inactive |
| O=C1NN(c2ccccc2)C(=O)/C1=C/c1ccc(-c2cccc(C(=O)O)c2)o1 | 35.5 µM (active) |
| Cc1ccc2onc(CC(=O)N3CCN(c4ccc(Cl)cc4)CC3)c2c1 | inactive |
| CN(c1ccccc1)S(=O)(=O)c1ccc(Cl)c(C(=O)OCC(=O)NCc2ccco2)c1 | inactive |
| N#Cc1c(-c2ccccc2)nc(SCc2cccc(C(F)(F)F)c2)[nH]c1=O | 79.4 µM (active) |
| CCn1c2ccccc2c2cc(CN3CCN(Cc4cccc(Cl)c4)CC3)ccc21 | inactive |
| Cc1ccc(-c2nn(-c3ccccc3)cc2/C=C2\SC(=S)N(CCCCCC(=O)O)C2=O)o1 | 50.1 µM (active) |
| CCOCCn1c(C(C)C)nc2ccccc21 | inactive |
| Cc1ccc(CCNC(=O)c2ccc(CNS(=O)(=O)c3ccc(C)cc3)cc2)cc1 | inactive |
| COc1ccc(OCC(=O)Nc2ccc(NC(=O)c3ccco3)c(C)c2)cc1 | inactive |

| SMILES | Potency |
| --- | --- |
| CN1C(=O)/C(=C/c2ccco2)SC1=Nc1cccc(C(=O)O)c1 | 17.8 µM (active) |
| C/C(=N\NC(=O)Cc1ccc(Cl)cc1)c1ccccn1 | inactive |
| O=C(Cc1ccc(S(=O)(=O)N2CCCC2)s1)NC1CCCCCC1 | 31.6 µM (active) |
| CC1Cc2cc(S(=O)(=O)CCC(=O)NCc3ccc(Cl)cc3)ccc2N1C(=O)C1CC1 (stereo not given) | inactive |
| Cc1nn(Cc2ccccc2)c(Cl)c1C(=O)OC1CCOC1=O (stereo not given) | inactive |
| CCOc1ccc(Nc2ncnc3scc(-c4ccc(OC)cc4)c23)cc1 | inactive |
| O=C(Nc1ccc(NC(=O)c2cccs2)cn1)c1ccco1 | inactive |
| Cc1cccc(NC(=O)NC2(C)CCS(=O)(=O)C2)c1 (stereo not given) | inactive |
| CC(C)c1ccc(NS(=O)(=O)c2ccc3[nH]cc(C(=O)NC4CCCC4)c(=O)c3c2)cc1 | 20 µM (active) |
| CCS(=O)(=O)c1cc([N+](=O)[O-])c(Sc2ccccc2N)s1 | inactive |
| CCc1ccccc1NC(=O)Cc1ccc(NC(=O)N2CCCCc3ccccc32)cc1 | inactive |
| COC(=O)c1ccc(NC(=O)CSc2n[nH]c(-c3ccccc3)n2)cc1 | inactive |
| O=C(NC(=S)NC1CCS(=O)(=O)C1)c1cccc([N+](=O)[O-])c1 (stereo not given) | inactive |
| Cc1cccc(N2CCN(C(=O)c3cccc(S(=O)(=O)N4CCc5ccccc5C4)c3)CC2C)c1 (stereo not given) | inactive |
| Cc1cccc(NC(=O)/C(=C\c2ccco2)NC(=O)c2ccccc2)c1 | inactive |
| Cc1nn(-c2ccc(F)cc2)c(-n2cccc2)c1C(=O)N1CCN(c2ccccc2)CC1 | inactive |
| Cc1ccc(NC(=O)CSc2nc3c([nH]c4ccccc43)c(=O)n2-c2ccccc2)cc1Cl | inactive |
| COc1cc(CNC(=O)c2cc3n(n2)CCCN(Cc2cccc(F)c2)C3=O)cc(OC)c1OC | inactive |
| Clc1ccccc1CSc1nncn2c1cc1occc12 | inactive |
| Cc1c(C(=O)N/N=C/c2ccccc2)[nH]c2c([N+](=O)[O-])cccc12 | inactive |
| O=C(COC(=O)C12CC3CC(CC(C3)C1)C2)NCc1ccco1 | 14.1 µM (active) |
| CC(C)c1cc(C(=O)N/N=C/C(Br)=C/c2ccccc2)n[nH]1 | inactive |
| CCOc1ccccc1NC(=O)Cc1cccs1 | 10 µM (active) |
